Measured values as given in PubChem BioAssay (NCI).
About 79,000 compounds went through this panel and 15% of them were active in at least one assay; those are over-represented in the sample as a whole. No stated cut-off is given here; in the data, active means growth inhibition above about 70%; inactive means the rest.

Columns and labels:
[1] = NCI Yeast Anticancer Drug Screen. Data for the rad50 strain (AID 155);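 further: 0% = growth of vehicle-only cultures of the same strain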; conditions: S. cerevisiae rad50 strain growth inhibition; at 50.0 µM; stronger effect = higher value
Method in brief: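 Genetically altered yeast (DNA repair pathway); compound treatment; growth inhibition vs vehicle ctrl.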

[2] = NCI Yeast Anticancer Drug Screen. Data for the mec2-1 strain (AID 157); conditions: S. cerevisiae mec2-1 strain, at 50.0 µM, stronger effect = higher value
Method in brief: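 mec2-1 yeast strain, carrying an alteration in DNA damage repair or cell cycle control, was exposed to compounds; growth inhibition was measured relative to vehicle-treated controls.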

[3] = NCI Yeast Anticancer Drug Screen. Data for the sgs1 mgt1 strain (AID 161);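 further: 0% = growth of cultures given vehicle only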; conditions: S. cerevisiae sgs1 mgt1 strain, at 50.0 µM, stronger effect = higher value
Method in brief: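 Percent growth inhibition was derived by comparing compound-exposed mutant yeast with vehicle-exposed cultures. The strain carries alterations in DNA damage repair.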

[4] = NCI Yeast Anticancer Drug Screen. Data for the cln2 rad14 strain (AID 165);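 further: 0% = growth equal to vehicle treated cultures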; conditions: S. cerevisiae cln2 rad14 strain, at 50.0 µM, stronger effect = higher value
Method in brief: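 Yeast carrying cln2 and rad14 alterations (cell cycle control and DNA damage repair) were exposed to compounds. Growth inhibition was measured against vehicle-treated controls.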

[5] = NCI Yeast Anticancer Drug Screen. Data for the bub3 strain (AID 167); conditions: S. cerevisiae bub3 mutant strain, at 50.0 µM, stronger effect = higher value
Method in brief: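 Yeast carrying a defined mutation is treated with each compound, and growth is compared with that of vehicle-exposed cells to give inhibition.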

[6] = NCI Yeast Anticancer Drug Screen. Data for the mlh1 rad18 strain (AID 175); conditions: S. cerevisiae mlh1 rad18 strain growth inhibition; at 50.0 µM; stronger effect = higher value
Method in brief: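 Growth inhibition of the yeast strain was measured after compound exposure and expressed relative to vehicle-treated controls. The strain carries defined defects in DNA damage repair.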

Measured: growth inhibition

C=C1C(=O)O[C@@H]2C(=O)[C@@H](C)[C@@H]3C=CC(=O)[C@@]3(C)[C@@H](OC(=O)/C(C)=C\C)[C@H]12
inactive: [1] -2.4% | [2] -14.3% | [3] 8.8% | [4] 10.7% | [5] 7.4% | [6] 27.1%

O=C(O)CSCC(=O)c1ccccc1
inactive: [1] -2.1% | [2] -16.4% | [3] -43.2% | [4] -29.1% | [5] -53.4% | [6] -16.6%

COc1cccc(-n2cnc3c(=S)nc[nH]c32)c1
inactive: [1] 4.2% | [2] -9.3% | [3] 9.7% | [4] -41.6% | [5] -4.85% | [6] 1.9%

c1ccc(P(CCCP(c2ccccc2)c2ccccc2)c2ccccc2)cc1
inactive: [1] -15.7% | [2] 21.4% | [3] -24.6% | [4] 38.4% | [5] -0.05% | [6] -15.8%

COc1cc2c[n+]3c4c(cccc4c2cc1OC)CC3
inactive: [1] 5.75% | [2] 0.55% | [3] 1.15% | [4] -2.7% | [5] 3.2% | [6] -13.7%

CC(=O)C1=CN(C)c2ccccc2S1
inactive: [1] 29.6% | [2] 1.75% | [3] 12.2% | [4] -2.55% | [5] -12.8% | [6] 6.15%

CCOC(=N)CC(=O)Nc1ccccc1CC
inactive: [1] 17.8% | [2] -0.05% | [3] 11.6% | [4] 4.05% | [5] 12.1% | [6] 20.9%

CCCCCCCCCCCCOP(=O)(O)OCC(N)C(=O)O (stereo not drawn)
inactive: [1] 10.7% | [2] 9.2% | [3] -11.4% | [4] -39.8% | [5] -18% | [6] -19.3%

O=C1C(O)=C(c2ccccc2)C12CSC1(CS2)C(=O)C(O)=C1c1ccccc1 (stereo not drawn)
inactive: [1] 4.45% | [2] -1.55% | [3] -12.9% | [4] 5.4% | [5] 6.05% | [6] 17.3%

CCC(C)CCC(=O)C(C)C(=O)O (stereo not drawn)
inactive: [1] 5.7% | [2] 3.1% | [3] 3.45% | [4] -11.3% | [5] 4.45% | [6] 0.5%

CC(=O)NCc1cc(C)c(CBr)cc1CBr
inactive: [1] -1.95% | [2] -10.8% | [3] -3.6% | [4] 7.2% | [5] 7.1% | [6] 10.1%

c1cnc2cccnc2c1
inactive: [1] -16.1% | [2] -30.4% | [3] -14.7% | [4] -6.15% | [5] -8.6% | [6] -9.9%

COC(=O)C(C(=O)OC)C(Br)(OC(C)=O)OC(C)=O
inactive: [1] -8.95% | [2] 8.2% | [3] 4.55% | [4] 6.65% | [5] 11.1% | [6] -3.35%

CC(C)(O)C(Cc1ccccc1)c1ccccc1 (stereo not drawn)
inactive: [1] 0.55% | [2] 7.9% | [3] -16.1% | [4] -2.1% | [5] -23.6% | [6] 0.8%

Cc1c(Cl)cccc1NC(=O)c1c(Cl)c(Cl)c(Cl)c(Cl)c1C(=O)O
inactive: [1] 7.15% | [2] -1.35% | [3] 8.6% | [4] -31.7% | [5] 0.85% | [6] 14.1%

O=C1CC2CC1C1CCCC21 (stereo not drawn)
inactive: [1] -32.5% | [2] -18.5% | [3] -56% | [4] -10.2% | [5] -31.4% | [6] -40.7%

Cc1ccccc1N(CC1CO1)CC1CO1 (stereo not drawn)
inactive: [1] 10.2% | [2] -18.1% | [3] -20.8% | [4] -19% | [5] -0.8% | [6] -3.25%

O=C(NC1C(=O)NNC1c1cccc([N+](=O)[O-])c1)c1ccccc1 (stereo not drawn)
inactive: [1] -37.5% | [2] -26.1% | [3] 2.85% | [4] -10.6% | [5] 11.9% | [6] 0.55%

C=CCOc1cc2c(cc1Cc1ccc3c(c1)OCO3)OCO2
inactive: [1] -6.85% | [2] -7.75% | [3] -7.9% | [4] 9.25% | [5] 7.5% | [6] -3.05%

CC1([N+](=O)[O-])COC2(CCCCC2)OC1
inactive: [1] 18.2% | [2] 9.75% | [3] -6.1% | [4] -22.1% | [5] 4.3% | [6] 24.2%

CC1=CC2C3C(=O)NC(=O)C3C1C1C3C(=O)NC(=O)C3C21 (stereo not drawn)
inactive: [1] -25% | [2] -3.9% | [3] 1.2% | [4] -18.6% | [5] 2.45% | [6] 16.4%

COc1ccc(/C=C(/NC(=O)c2ccccc2)C(=O)O)c(OC)c1C
inactive: [1] 2.4% | [2] 0.45% | [3] 1.3% | [4] -66% | [5] -17.2% | [6] -7.65%

Fc1cccc(-c2nnc(-c3cccc(F)c3)o2)c1
inactive: [1] 12.7% | [2] -10.1% | [3] -6.9% | [4] -38% | [5] -2.65% | [6] -4.85%

CC(=O)c1cc([N+](=O)[O-])c(O)c([N+](=O)[O-])c1O
inactive: [1] 20.4% | [2] -2.2% | [3] -14.6% | [4] 12.2% | [5] 7.8% | [6] 8.65%

OCCc1ccc2ccccc2c1
inactive: [1] 4.05% | [2] -5.95% | [3] 3.05% | [4] -9.3% | [5] 13.8% | [6] -1.15%

CC(C)(C)C1(C#N)C(=O)N(c2ccc(Cl)cc2)C12c1ccccc1-c1ccccc12 (stereo not drawn)
inactive: [1] 4.55% | [2] 9.55% | [3] 6.45% | [4] 19.2% | [5] -4.5% | [6] 20.4%

CC1CCC2c3c([nH]c4ccccc34)C3C(=O)N(C4CCCCC4)C(=O)C3C2C1 (stereo not drawn)
inactive: [1] 5.65% | [2] 0.25% | [3] 1.8% | [4] 3.05% | [5] 4.1% | [6] 2.25%

COc1ccc(S(=O)(=O)O)cc1NC(=O)CC(=O)c1cccc([N+](=O)[O-])c1
inactive: [1] -5.5% | [2] -18% | [3] 9.2% | [4] 9.05% | [5] -12% | [6] -15.9%

Cc1ccc(O)c(O)c1
inactive: [1] 33.9% | [2] -13.1% | [3] -6.45% | [4] -8.9% | [5] -20.3% | [6] 23.9%

CCN(CC)CCNc1nnc(NCCN(CC)CC)c2cc3ccccc3cc12
inactive: [1] 3.75% | [2] 21% | [3] -10.1% | [4] -4.45% | [5] -0.25% | [6] 6.8%

O=C(O)CN1C(=O)C2C3c4ccccc4C(c4ccccc43)C2C1=O (stereo not drawn)
inactive: [1] -5.65% | [2] -4.7% | [3] 1.25% | [4] -26.6% | [5] -19.6% | [6] 0%

O=c1[nH]c(=S)c2[nH]c(=O)n(-c3ccccc3)c2[nH]1
inactive: [1] -15.3% | [2] -7.5% | [3] -59.1% | [4] -26.7% | [5] -9.9% | [6] -14.7%

CC(C)NC(=O)C1C2CCC(CC2)C1C(=O)NC(C)C (stereo not drawn)
inactive: [1] 0.95% | [2] 34.6% | [3] -4% | [4] -3.3% | [5] 17.7% | [6] 0.35%

CCCC(=O)OC(C)COc1ccccc1 (stereo not drawn)
inactive: [1] 31.4% | [2] 5.8% | [3] 21.3% | [4] -21.4% | [5] 13.4% | [6] 22.4%

O=C(O)/C=C/n1c2ccccc2c(=O)c2ccccc21
inactive: [1] -10.1% | [2] -13.8% | [3] -20.9% | [4] 8.9% | [5] -7.7% | [6] -15%

O=C(CCl)OC1CCCCC1C1CCCCC1 (stereo not drawn)
inactive: [1] 22.7% | [2] 12.8% | [3] 39.3% | [4] -1.5% | [5] 32% | [6] 39.6%

CCOC(=O)c1cccc(Cl)c1C(=O)O
inactive: [1] -7.75% | [2] -13.1% | [3] 0.25% | [4] -29.5% | [5] -4.05% | [6] -7.75%

CC(=O)C1=C2CCC3C(CCC4CC(O)CCC43C)C2CC1 (stereo not drawn)
inactive: [1] -3.95% | [2] -3.35% | [3] 10.9% | [4] -9.45% | [5] -8% | [6] 11.2%
